Only some compounds are listed: those with a hit (about 2.1% of all), similar ones and a draw of the others.
ARNT TACC3 PPI – disruptors of ARNT/TACC3 protein interaction, primary screen, biochemical, AlphaScreen, single concentration; Transforming acidic coiled-coil-containing protein 3 (Homo sapiens), Q9Y6A5; inhibition, % at 9.99 µM; 390,000 compounds, 0.66% hits; AID 623870, 2012; AlphaScreen His-ARNT PAS-B/GST-TACC3 binding, luminescence; TACC3 fragment carries E629A point mutation;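 active = mean inhibition of replicates at least 50% and at least half of replicates each reaching 50%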;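 note: 0% = complete ARNT plus TACC3 wells and 100% = ARNT alone without TACC3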
ERAP1 HTS inh – human ERAP1 aminopeptidase inhibitors, primary screen, biochemical, single point, plate reader; Endoplasmic reticulum aminopeptidase 1 (Homo sapiens), Q9NZ08; recombinant ERAP1, Leu-AMC fluorescence, 60 min; inhibition, % at 10.7 µM; 340,000 compounds, 0.15% hits; AID 652197, 2013;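 active = mean replicate inhibition of at least 30%, or all replicates individually reaching that 30% level; inactive = mean below 30% and not every replicate reaching it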;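 note: 0% = neutral control wells and 100% = L-leucinethiol positive control wells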
Target sequence (Q9NZ08 whole entry, looked up): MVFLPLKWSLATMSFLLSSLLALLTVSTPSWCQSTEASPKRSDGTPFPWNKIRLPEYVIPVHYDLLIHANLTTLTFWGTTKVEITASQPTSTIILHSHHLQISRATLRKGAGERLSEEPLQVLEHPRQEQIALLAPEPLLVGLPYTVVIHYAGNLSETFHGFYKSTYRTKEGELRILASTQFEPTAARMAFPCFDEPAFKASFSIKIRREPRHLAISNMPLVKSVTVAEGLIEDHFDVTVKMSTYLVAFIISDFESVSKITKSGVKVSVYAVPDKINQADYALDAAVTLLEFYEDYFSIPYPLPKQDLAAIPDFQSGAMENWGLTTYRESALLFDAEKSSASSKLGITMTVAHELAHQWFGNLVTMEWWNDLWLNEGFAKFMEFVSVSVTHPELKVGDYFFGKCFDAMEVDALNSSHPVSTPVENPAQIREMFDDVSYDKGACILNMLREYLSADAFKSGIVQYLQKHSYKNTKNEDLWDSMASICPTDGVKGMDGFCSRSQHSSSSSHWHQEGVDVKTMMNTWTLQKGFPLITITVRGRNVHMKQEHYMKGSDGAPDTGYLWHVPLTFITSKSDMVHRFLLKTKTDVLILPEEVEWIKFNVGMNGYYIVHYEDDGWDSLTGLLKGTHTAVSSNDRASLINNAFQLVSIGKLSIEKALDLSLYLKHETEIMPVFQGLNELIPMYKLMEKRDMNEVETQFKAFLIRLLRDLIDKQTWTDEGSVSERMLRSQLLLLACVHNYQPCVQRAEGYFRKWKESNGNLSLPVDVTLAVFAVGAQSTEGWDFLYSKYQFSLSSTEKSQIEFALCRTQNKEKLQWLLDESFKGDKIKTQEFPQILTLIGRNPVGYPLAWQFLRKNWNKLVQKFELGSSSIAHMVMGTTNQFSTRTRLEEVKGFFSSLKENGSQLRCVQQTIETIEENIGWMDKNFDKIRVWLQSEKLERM
PvdQ acylase – P. aeruginosa PvdQ acylase inhibitors, primary screen, biochemical, fluorescence, plate reader and imaging, single point. PvdQ acylase [Pseudomonas aeruginosa LESB58]. purified PvdQ acylase. inhibition, % at 10 µM. 340,000 compounds, 0.063% hits; in the data active = inhibition above about 30%, passing the limit was not always enough;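 note: 0% = vehicle neutral wells and 100% = reference inhibitor wells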
Ecoli rRNA inh – reduced GFP signal of wild-type E. coli, primary screen, bacterial rRNA inhibitor project, GFP/RFP fluorescence, OD600, single point; GFP signal change (wild-type ribosome), % (no concentration beside the values); AID 720706, 2013; E. coli WT GFP vs humanized-ribosome RFP mutants, 24 h; active compounds read low; DMSO median 0, no signal -100; 350,000 compounds, 1.6% hits;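 active = significant combined selectivity score with lowered wild-type GFP, culture density cut under 30%, mutant RFP and density less affected; inactive = any of these conditions unmet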
CFTR F508del cor – F508del CFTR correction, initial screen, CFBE line, single point. activity (quench increase), % at 7.58 µM. AID 720511, 2013. 350,000 compounds, 0.36% hits. CFBE cells, YFP halide quenching; stimulated with forskolin plus potentiator P3; % fluorescence drop versus neutral controls;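 active = mean added fluorescence quench of at least 8% versus neutral control, with both replicates also reaching 8%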;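 note: cells transiently co-express mutant CFTR-F508del with the halide-sensitive YFP; corrector assay measuring rescue of mutant channel to the surface after 24 h compound exposure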
AlphaScreen ctr – AlphaScreen signal interference compounds, dose response, artefact control for ARNT-TACC3 interaction inhibitor project, biochemical, luminescence, cherry-pick; shares compounds with ARNT TACC3 PPI; His-ARNT PASB-GST AlphaScreen artifact counter-screen; AC50, µM (series often up to 68 µM), without a hit: at the top dose activity change, negative = signal decrease; 1,200 compounds, 50% hits;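 active = every separate test run was called active for a drop in luminescence, with AC50 within twice the top valid dose, actives reach about 71 µM in these data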
* hit, by the source's call; [ ] = dose if it differs, or a comment.

For CC1=NN(c2ccccc2C)C(=O)C1 the results were ARNT TACC3 PPI active, ERAP1 HTS inh -1, PvdQ acylase -8, Ecoli rRNA inh 16, CFTR F508del cor 4 and AlphaScreen ctr -3%.
Screening O=C(Nc1cccc(S(=O)(=O)N2CCCCC2)c1)c1ccc(OCC2CCCO2)cc1 (stereo not given) returned ARNT TACC3 PPI 4, ERAP1 HTS inh 2, PvdQ acylase -8, Ecoli rRNA inh 1 and CFTR F508del cor 4.
Screening O=C(NC[C@H]1[C@@H](c2ccccc2)[C@@H](CO)N1Cc1ccccn1)C1CCC1 returned ARNT TACC3 PPI 56*, Ecoli rRNA inh 3, CFTR F508del cor -1 and AlphaScreen ctr 70µM*.
Screening Cc1ccc(C(=O)N/C(=C\c2cccs2)C(=O)NCCCn2ccnc2)cc1 returned ARNT TACC3 PPI 2 and PvdQ acylase -9.
Screening CCCNC(=O)N1C[C@H]2[C@@H](c3ccccc31)[C@H](CO)N2C(=O)Nc1ccccc1 returned ARNT TACC3 PPI -7, ERAP1 HTS inh -1, Ecoli rRNA inh 0 and CFTR F508del cor 0.
For CCCN(C)C[C@@H]1OCCCC[C@@H](C)Oc2ccc(NC(=O)C3CCCCC3)cc2C(=O)N([C@H](C)CO)C[C@@H]1C the results were ARNT TACC3 PPI 4, ERAP1 HTS inh 5, Ecoli rRNA inh 3 and CFTR F508del cor 0.
For CN1CCN(Cc2c(O)ccc3cc(Br)ccc23)CC1 the results were ERAP1 HTS inh -1, Ecoli rRNA inh -28 and CFTR F508del cor -2.
For O=C(N[C@H]1CC[C@H](CCn2cc(-c3ccccn3)nn2)O[C@H]1CO)c1ccccc1 the results were ARNT TACC3 PPI 54*, ERAP1 HTS inh 0, Ecoli rRNA inh 0, CFTR F508del cor -1 and AlphaScreen ctr -10%[38 µM].
For C[C@@H]1CN([C@@H](C)CO)C(=O)Cc2cc(NC(=O)C3CCCCC3)ccc2O[C@@H]1CN(C)Cc1ccc(Cl)c(Cl)c1 the results were ERAP1 HTS inh 3, Ecoli rRNA inh -5 and CFTR F508del cor 5.
CCOC(=O)/C(=N\Nc1ncnc2ccccc12)c1ccc(OC)cc1 was read as ARNT TACC3 PPI 14, ERAP1 HTS inh 1, PvdQ acylase -3, Ecoli rRNA inh -7 and CFTR F508del cor -1.
For O=C(CN1C(=O)C2CCCCC2C1=O)Nc1nc(-c2ccccn2)cs1 (stereo not given) the results were ARNT TACC3 PPI 75*, PvdQ acylase -5 and AlphaScreen ctr 52µM*.
For O=C(c1cc(-c2ccccc2)on1)N1CCC(N2CCCC2)CC1 the results were AlphaScreen ctr 0%[38 µM].
`COc1ccc(CCNC(=O)CSc2nnc(Cc3csc(N)n3)n2C)cc1OC` gave ARNT TACC3 PPI 28*, PvdQ acylase -3 and AlphaScreen ctr -10%.
`COc1ccc(/C=N/Nc2nncn2N)cc1Br` gave ARNT TACC3 PPI 55*, ERAP1 HTS inh 0, PvdQ acylase -14, Ecoli rRNA inh -11, CFTR F508del cor -2 and AlphaScreen ctr -19%.
O=C(NC1CC1)c1cc(-c2ccc(Br)cc2)nc2ccccc12 was read as ARNT TACC3 PPI -3, ERAP1 HTS inh 1, PvdQ acylase -7, Ecoli rRNA inh 0 and CFTR F508del cor 3.

Bioassay records: PubChem, Broad Institute
